Experimental data taken from PubChem BioAssay AID1159580 (chemical genetic matrix, 2015).
The campaign covered roughly 5,500 compounds. About 2,000 (36%) were called active. Roughly 18% stayed inconclusive and do not appear here. Cut-off read from the data, not from the text of the source: active = normalized growth mostly below about 0.91 (no sharp cut-off); inconclusive = no clear call, values can overlap the other calls; inactive = mostly above about 0.92. Some of the results follow.

Assay: chemical genetic growth profiling, strain panel (AID 1159580);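 note: tested at 20 µM; growth read once vehicle control cultures reached saturation at 30 °C; 1 = growth at the plate median or of vehicle wells; lower values mean less growth of the strain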
Details: growth OD

Measured: normalized growth

CN(C)CCc1c[nH]c2ccc(CS(=O)(=O)N3CCCC3)cc12
inactive: S. cerevisiae deletion strains, locus YJR075W, strain HOC1, active compounds read low 1 | S. cerevisiae deletion strains, locus YKL009W, strain mrt4, active compounds read low 0.992 | S. cerevisiae deletion strains, locus YKL068W, active compounds read low 0.987 | S. cerevisiae deletion strains, locus YKL085W, strain MDH1 (second series), active compounds read low 0.983 | S. cerevisiae deletion strains, locus YKL085W, strain MDH1, active compounds read low 0.983 | S. cerevisiae deletion strains, locus YKL160W, strain elf1, active compounds read low 1.03 | S. cerevisiae deletion strains, locus YKL190W, strain CNB1, active compounds read low 1 | S. cerevisiae deletion strains, locus YKR001C, strain vps1, active compounds read low 0.988 | S. cerevisiae deletion strains, locus YKR026C, strain gcn3, active compounds read low 0.976 | S. cerevisiae deletion strains, locus YKR091W, strain srl3, active compounds read low 1.01 | S. cerevisiae deletion strains, locus YLL001W, strain dnm1, active compounds read low 0.971 | S. cerevisiae deletion strains, locus YLL026W, active compounds read low 0.98 | S. cerevisiae deletion strains, locus YLL041C, strain sdh2, active compounds read low 1 | S. cerevisiae deletion strains, locus YLR027C, strain aat2, active compounds read low 0.997 | S. cerevisiae deletion strains, locus YLR039C, strain RIC1, active compounds read low 0.971 | S. cerevisiae deletion strains, locus YLR058C, strain SHM2, active compounds read low 0.991 | S. cerevisiae deletion strains, locus YLR102C, strain apc9, active compounds read low 0.995 | S. cerevisiae deletion strains, locus YLR113W, strain HOG1, active compounds read low 0.979 | S. cerevisiae deletion strains, locus YLR221C, strain rsa3, active compounds read low 0.96 | S. cerevisiae deletion strains, locus YLR258W, strain gsy2, active compounds read low 1 | S. cerevisiae deletion strains, locus YLR262C, strain YPT6 (second series), active compounds read low 1 | S. cerevisiae deletion strains, locus YLR262C, strain YPT6, active compounds read low 0.968 | S. cerevisiae deletion strains, locus YLR268W, strain sec22, active compounds read low 0.971 | S. cerevisiae deletion strains, locus YLR320W, strain mms22, active compounds read low 0.945 | S. cerevisiae deletion strains, locus YLR330W, strain CHS5, active compounds read low 0.988 | S. cerevisiae deletion strains, locus YLR342W, strain FKS1 (second series), active compounds read low 1.02 | S. cerevisiae deletion strains, locus YLR342W, strain FKS1, active compounds read low 1.01 | S. cerevisiae deletion strains, locus YLR357W, strain rsc2, active compounds read low 1.01 | S. cerevisiae deletion strains, locus YLR370C, strain arc18, active compounds read low 0.992 | S. cerevisiae deletion strains, locus YLR371W, strain rom2, active compounds read low 0.983 | S. cerevisiae deletion strains, locus YLR384C, strain iki3, active compounds read low 0.983 | S. cerevisiae deletion strains, locus YLR418C, strain cdc73, active compounds read low 0.959 | S. cerevisiae deletion strains, locus YML016C, strain PPZ1, active compounds read low 0.987 | S. cerevisiae deletion strains, locus YML032C, strain rad52, active compounds read low 0.99 | S. cerevisiae deletion strains, locus YML120C, strain ndi1, active compounds read low 0.972 | S. cerevisiae deletion strains, locus YML124C, strain tub3, active compounds read low 0.979 | S. cerevisiae deletion strains, locus YMR058W, strain fet3, active compounds read low 0.976 | S. cerevisiae deletion strains, locus YMR078C, strain ctf18, active compounds read low 0.986 | S. cerevisiae deletion strains, locus YMR125W, strain sto1, active compounds read low 0.999 | S. cerevisiae deletion strains, locus YMR129W, active compounds read low 0.98 | S. cerevisiae deletion strains, locus YMR205C, strain PFK2, active compounds read low 0.967 | S. cerevisiae deletion strains, locus YMR223W, strain ubp8, active compounds read low 0.996 | S. cerevisiae deletion strains, locus YMR231W, strain pep5, active compounds read low 0.991 | S. cerevisiae deletion strains, locus YMR263W, strain SAP30, active compounds read low 1.01 | S. cerevisiae deletion strains, locus YMR307W, strain GAS1, active compounds read low 0.994 | S. cerevisiae deletion strains, locus YNL067W, strain RPL9B, active compounds read low 1.03 | S. cerevisiae deletion strains, locus YNL071W, strain lat1, active compounds read low 0.985 | S. cerevisiae deletion strains, locus YNL128W, strain TEP1, active compounds read low 1 | S. cerevisiae deletion strains, locus YNL153C, strain GIM3, active compounds read low 0.995 | S. cerevisiae deletion strains, locus YNL183C, strain NPR1, active compounds read low 0.926 | S. cerevisiae deletion strains, locus YNL209W, strain ssb2, active compounds read low 0.974 | S. cerevisiae deletion strains, locus YNL233W, strain BNI4, active compounds read low 0.988 | S. cerevisiae deletion strains, locus YNL248C, strain rpa49, active compounds read low 1.03 | S. cerevisiae deletion strains, locus YNL250W, strain rad50, active compounds read low 0.986 | S. cerevisiae deletion strains, locus YNL271C, strain bni1, active compounds read low 0.984 | S. cerevisiae deletion strains, locus YNL298W, strain CLA4, active compounds read low 0.981 | S. cerevisiae deletion strains, locus YNL307C, strain MCK1, active compounds read low 0.985 | S. cerevisiae deletion strains, locus YNL322C, strain KRE1 (second series), active compounds read low 1.02 | S. cerevisiae deletion strains, locus YNL322C, strain KRE1, active compounds read low 0.999 | S. cerevisiae deletion strains, locus YNR049C, strain mso1, active compounds read low 0.997 | S. cerevisiae deletion strains, locus YNR052C, strain pop2, active compounds read low 0.992 | S. cerevisiae deletion strains, locus YOL006C, strain TOP1, active compounds read low 0.959 | S. cerevisiae deletion strains, locus YOL012C, strain htz1 0.726 | S. cerevisiae deletion strains, locus YOL147C, strain pex11, active compounds read low 0.995 | S. cerevisiae deletion strains, locus YOR001W, strain rrp6, active compounds read low 0.938 | S. cerevisiae deletion strains, locus YOR061W, strain CKA2, active compounds read low 0.994 | S. cerevisiae deletion strains, locus YOR069W, strain VPS5, active compounds read low 0.992 | S. cerevisiae deletion strains, locus YOR070C, strain gyp1, active compounds read low 1 | S. cerevisiae deletion strains, locus YOR080W, strain dia2, active compounds read low 1 | S. cerevisiae deletion strains, locus YOR083W, strain WHI5, active compounds read low 1 | S. cerevisiae deletion strains, locus YOR106W, strain vam3, active compounds read low 1.04 | S. cerevisiae deletion strains, locus YOR136W, strain idh2, active compounds read low 0.983 | S. cerevisiae deletion strains, locus YOR144C, strain elg1, active compounds read low 0.981 | S. cerevisiae deletion strains, locus YOR184W, strain ser1, active compounds read low 0.989 | S. cerevisiae deletion strains, locus YOR231W, strain MKK1, active compounds read low 0.957 | S. cerevisiae deletion strains, locus YOR265W, strain rbl2, active compounds read low 0.99 | S. cerevisiae deletion strains, locus YOR270C, strain vph1, active compounds read low 0.945 | S. cerevisiae deletion strains, locus YOR290C, strain snf2, active compounds read low 1.02 | S. cerevisiae deletion strains, locus YOR316C, strain cot1, active compounds read low 0.989 | S. cerevisiae deletion strains, locus YPL051W, strain arl3, active compounds read low 1.02 | S. cerevisiae deletion strains, locus YPL055C, strain LGE1, active compounds read low 1.02 | S. cerevisiae deletion strains, locus YPL078C, strain atp4, active compounds read low 1.02 | S. cerevisiae deletion strains, locus YPL106C, strain sse1, active compounds read low 1.02 | S. cerevisiae deletion strains, locus YPL240C, strain hsp82, active compounds read low 0.985 | S. cerevisiae deletion strains, locus YPL241C, strain CIN2, active compounds read low 1.03 | S. cerevisiae deletion strains, locus YPL256C, strain CLN2, active compounds read low 0.959 | S. cerevisiae deletion strains, locus YPR119W, strain clb2, active compounds read low 0.994 | S. cerevisiae deletion strains, locus YPR141C, strain kar3, active compounds read low 0.983 | S. cerevisiae deletion strains, locus YPR163C, strain tif3, active compounds read low 0.985 | S. cerevisiae deletion strains, locus YPR167C, strain met16, active compounds read low 0.982 | S. cerevisiae deletion strains, strain wtn01, active compounds read low 0.99 | S. cerevisiae strains, strain wild type, active compounds read low 1.02
